Out of some 360,000 compounds screened, about 3,900 (1.1%) were called active. The sample as a whole holds a higher share of actives than the screen did. Unmarked numbers belong to inactive results.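 Rule for the calls: active = mean replicate inhibition score of at least 50 and every replicate individually at or above 50; inconclusive = only one of the two criteria met; inactive = mean below 50 and not all replicates reaching 50.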
assay: inhibitors of HIV-1 Env-driven cell-cell fusion, primary screen, HeLa-JRFL effector, CEM21 target cells, luciferase (AID 651610); details: hits give high values; at 16.7 µM unless noted;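 note: 0% = plate neutral controls and 100% = maraviroc near 300 nM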

Compound	inhibition
C[C@H]1CN([C@@H](C)CO)C(=O)Cc2cc(NC(=O)C3CC3)ccc2O[C@@H]1CN(C)C(=O)NC1CCCCC1	2.31%
CC1(Cc2cccc(C#N)c2)C(=O)Nc2ccc(-c3cccc(C(F)(F)F)c3)cc21 (configuration not stated)	76.4% [at 12.3 µM] (active)
C[C@H](CO)N1C[C@H](C)[C@@H](CN(C)S(=O)(=O)c2cccc(F)c2)OCc2ccccc2-c2c(n(C)c3ccccc23)C1=O	56% (active)
C[C@@H]1CN([C@@H](C)CO)C(=O)c2cc(NS(C)(=O)=O)ccc2O[C@@H](C)CCCCO[C@@H]1CN(C)S(=O)(=O)c1cn(C)cn1	-12%
CC(C)NC(=O)N(C)C[C@@H]1OCCCC[C@@H](C)Oc2ccc(NC(=O)c3ccccc3)cc2C(=O)N([C@@H](C)CO)C[C@H]1C	-4.61%
C[C@H]1CN([C@@H](C)CO)C(=O)Cc2cc(NC(=O)C3CC3)ccc2O[C@H]1CN(C)C(=O)Nc1ccc(C(F)(F)F)cc1	3.78%
C[C@H](CO)N1C[C@H](C)[C@H](CN(C)Cc2cccnc2)Oc2ncc(C3=CCCC3)cc2C1=O	0.845%
C[C@H](CO)N1C[C@H](C)[C@@H](CN(C)S(=O)(=O)c2cn(C)cn2)OCCCC[C@H](C)Oc2ccc(NC(=O)Cc3ccccc3)cc2C1=O	-9.54%
C[C@H](CO)N1C[C@H](C)[C@H](CN(C)C(=O)NC2CCCCC2)OCCCC[C@H](C)Oc2ccc(NC(=O)Nc3ccc4c(c3)OCO4)cc2C1=O	18.2%
C[C@@H]1CN([C@H](C)CO)S(=O)(=O)c2ccc(C#C[C@@H](C)O)cc2O[C@H]1CN(C)C(=O)C1CCCCC1	-6.31%
C[C@H](CO)N1C[C@H](C)[C@H](CN(C)C(=O)Nc2ccc(F)cc2)Oc2c(NC(=O)c3cnccn3)cccc2C1=O	30.7%
C[C@@H]1CCCCO[C@@H](CN(C)Cc2ccncc2)[C@H](C)CN([C@H](C)CO)C(=O)c2cc(NC(=O)NC3CCCCC3)ccc2O1	10.4%
CN(C)CC(=O)Nc1ccc2c(c1)[C@H]1C[C@@H](CC(=O)NCc3ccc(-c4ccccc4)cc3)O[C@H](CO)[C@H]1O2	19.8%
C[C@H](CO)N1C[C@H](C)[C@H](CN(C)CC2CCCCC2)Oc2c(NC(=O)c3cnccn3)cccc2C1=O	-9.66%
C[C@@H]1CN([C@H](C)CO)C(=O)c2cc(NC(=O)Nc3ccc(C(F)(F)F)cc3)ccc2O[C@@H](C)CCCCO[C@@H]1CN(C)Cc1ccc(C(F)(F)F)cc1	32%
COc1cccc(S(=O)(=O)N[C@H]2CC[C@@H](CCN)O[C@H]2CO)c1	-38.7%
Cc1noc(C)c1NC(=O)N(C)C[C@@H]1Oc2ccc(NS(=O)(=O)c3ccc(F)cc3)cc2CC(=O)N([C@@H](C)CO)C[C@H]1C	-12%
C[C@@H]1CN([C@@H](C)CO)C(=O)c2cc(C#CC3CCCCC3)cnc2O[C@H]1CN(C)C(=O)Cc1ccccn1	-1.78%
COc1ccc(CN(C)C[C@H]2Oc3c(NC(=O)Nc4ccccc4)cccc3C(=O)N([C@@H](C)CO)C[C@@H]2C)cc1	6.99%
C[C@H](CO)N1C[C@H](C)[C@@H](CN(C)S(=O)(=O)c2ccccc2F)Oc2ncc(C#Cc3ccccc3F)cc2C1=O	17.5%
CN(C)C(=O)C[C@H]1C[C@H]2c3cc(NC(=O)Nc4ccccc4F)ccc3O[C@H]2[C@@H](CO)O1	1.88%

Compound	inhibition
C[C@H]1CCCCO[C@H](CN(C)C(=O)NC2CCCCC2)[C@@H](C)CN([C@@H](C)CO)C(=O)c2cc(NC(=O)Nc3ccc4c(c3)OCO4)ccc2O1	62.7% (active)
CN1CCN(C(=O)C[C@H]2CC[C@@H](NC(=O)c3ccc4c(c3)OCO4)[C@H](CO)O2)CC1	-2.25%
CCNC(=O)Nc1ccc2c(c1)C(=O)N(C)[C@H]1CC[C@@H](CC(=O)N[C@@H](C)c3ccccc3)O[C@H]1CO2	0.456%
CN(C)c1nc(-c2cccnc2)nc(-c2ccc(Cl)cc2)c1C#N	-27.7% [at 12.3 µM]
COc1ccc([Si](C)(C)[C@H]2[C@H](CCO)O[C@@]3(C(=O)N(Cc4cccc(N5CCOC5=O)c4)c4ccccc43)[C@@H]2C)cc1	61.7% (active)
C[C@H](CO)N1C[C@H](C)[C@H](CN(C)Cc2ccncc2)Oc2ncc(C#Cc3cccc(F)c3)cc2C1=O	7.42%
CO[C@@H]1CN(C)C(=O)c2cc(NS(=O)(=O)c3ccc(C)cc3)ccc2OC[C@H](C)N(C(=O)NC(C)C)C[C@@H]1C	64.3% (active)
O=C(COC(=O)Cn1cnc2ccccc2c1=O)NCc1ccccc1Cl	0.405% [at 12.3 µM]
C[C@@H]1CCCCO[C@H](CN(C)S(=O)(=O)c2cn(C)cn2)[C@H](C)CN([C@@H](C)CO)C(=O)c2cc(NC(=O)Nc3ccc(C(F)(F)F)cc3)ccc2O1	-4.59%
COc1ccc(NC(=O)Nc2ccc3c(c2)C(=O)N([C@H](C)CO)C[C@H](C)[C@H](CN(C)S(=O)(=O)c2ccc(OC)cc2)O3)cc1	59.4% (active)
C[C@@H]1CN([C@@H](C)CO)S(=O)(=O)c2ccc(C#CC3CCCC3)cc2O[C@H]1CN(C)S(C)(=O)=O	6.95%
O=C(C[C@@H]1CC[C@H](NC(=O)Nc2cc(F)ccc2F)[C@H](CO)O1)NCc1ccncn1	1.2%
C[C@@H]1CCCCO[C@@H](CN(C)S(=O)(=O)c2ccc(F)cc2)[C@@H](C)CN([C@@H](C)CO)C(=O)c2cc(NC(=O)Nc3ccc4c(c3)OCO4)ccc2O1	-5.81%
CN(C)CCCNC(=O)C[C@@H]1C=C[C@H](NC(=O)Cc2cccnc2)[C@H](CO)O1	12.3%
C[C@H]1CN([C@@H](C)CO)C(=O)Cc2cc(NC(=O)NC3CCCCC3)ccc2O[C@H]1CN(C)S(=O)(=O)c1cccs1	56.2% (active)
C[C@@H]1CN([C@@H](C)CO)C(=O)Cc2cc(NS(=O)(=O)c3ccc(Cl)cc3)ccc2O[C@H]1CN(C)Cc1ccc(C(F)(F)F)cc1	77.5% (active)
C[C@@H]1CN([C@@H](C)CO)C(=O)c2cc(NC(=O)C3CCCCC3)ccc2O[C@@H](C)CCCCO[C@H]1CN(C)C(=O)Nc1ccc2c(c1)OCO2	-19.1%
NC(=O)c1sc2nc3c(c(-c4ccccc4)c2c1N)CCC3	103% [at 12.3 µM] (active)
Cc1noc(C)c1S(=O)(=O)N(C)C[C@@H]1OCCCC[C@@H](C)Oc2ccc(NC(=O)c3ccccc3)cc2C(=O)N([C@H](C)CO)C[C@H]1C	-129%
Cc1ccccc1S(=O)(=O)NCC[C@@H]1CC[C@H](NC(=O)C2CC2)[C@@H](CO)O1	0.439%
C[C@H]1CN([C@@H](C)CO)C(=O)c2cc(C#CC3(O)CCCC3)cnc2O[C@@H]1CN(C)C(=O)Cc1ccccc1	15.7%

Compound	inhibition
CNC[C@H]1Oc2c(NC(=O)Nc3cccc4ccccc34)cccc2C(=O)N([C@H](C)CO)C[C@H]1C	56.8% (active)
C[C@H]1CN([C@@H](C)CO)C(=O)Cc2cc(NC(=O)C3CC3)ccc2O[C@@H]1CN(C)S(=O)(=O)c1cccs1	-4.09%
C[C@@H]1CN([C@@H](C)CO)C(=O)Cc2cc(NC(=O)C3CCCCC3)ccc2O[C@@H]1CN(C)Cc1ccncc1	6.59%
C[C@@H]1CCCCO[C@@H](CN(C)Cc2ccncc2)[C@H](C)CN([C@H](C)CO)C(=O)c2cc(NC(=O)CCC(F)(F)F)ccc2O1	-12.7%
CC(C)NC(=O)N(C)C[C@H]1Oc2ccc(NS(=O)(=O)c3cn(C)cn3)cc2CC(=O)N([C@@H](C)CO)C[C@H]1C	-7.65%
N#C[C@@H]1[C@@H](c2ccc(-c3ccccc3F)cc2)[C@@H](CO)N1C(=O)c1ccccn1	16.4%
C[C@@H]1CCCCO[C@@H](CN(C)CC2CC2)[C@@H](C)CN([C@H](C)CO)C(=O)c2cc(NC(=O)C3CCCCC3)ccc2O1	19.6%
C[C@H](CO)N1C[C@H](C)[C@H](CN(C)S(=O)(=O)c2cccs2)Oc2ccc(NS(=O)(=O)c3ccccc3)cc2C1=O	37%
CN(c1ccc2nc3ccccc3c(=O)n2n1)C1CCCCC1	68.2% [at 12.3 µM] (active)
COc1ccc(NC(=O)Nc2ccc3c(c2)C(=O)N([C@@H](C)CO)C[C@H](C)[C@H](CN(C)Cc2ccc(C(F)(F)F)cc2)OCCCC[C@H](C)O3)cc1	55.7% (active)
CO[C@@H]1CC[C@@H]2CCOc3ccc(C#N)cc3C(=O)N(C)[C@H](C)C(=O)N(C)C[C@@H]1O2	14.7%
C[C@@H]1CN([C@@H](C)CO)C(=O)c2cc(NC(=O)Cn3cnnn3)ccc2O[C@H]1CN(C)Cc1ccc(C(F)(F)F)cc1	12.3%
Cc1ccc(-n2c(N)c(C(=O)N3CCOCC3)sc2=S)c(C)c1	24.4% [at 12.3 µM]
C[C@@H]1CN([C@H](C)CO)C(=O)c2cccc(NS(=O)(=O)c3cn(C)cn3)c2O[C@H]1CN(C)Cc1ccc(C(=O)O)cc1	16.1%
CS(=O)(=O)Nc1ccc2c(c1)[C@@H]1C[C@H](CC(=O)NCc3cc(F)ccc3F)O[C@@H](CO)[C@@H]1O2	18.1%
CN(c1ccccc1)S(=O)(=O)c1ccc(C(=O)NCCc2ccccc2)cc1	-11.1% [at 12.3 µM]
C[C@@H]1CCCCO[C@@H](CN(C)C(=O)Nc2ccc(C(F)(F)F)cc2)[C@H](C)CN([C@H](C)CO)C(=O)c2cc(NC(=O)C3CCCCC3)ccc2O1	14.1%
C[C@H](CO)N1C[C@H](C)[C@H](CN(C)C(=O)Nc2ccc(C(F)(F)F)cc2)Oc2ccc(NC(=O)Nc3ccccc3)cc2C1=O	15.8%
C[C@@H]1CN([C@H](C)CO)C(=O)c2cccc(NS(=O)(=O)c3ccc(Cl)cc3)c2O[C@H]1CN(C)Cc1ccc(C(F)(F)F)cc1	9.64%
CO[C@@H]1CN(C)C(=O)c2cc(NS(=O)(=O)c3ccccc3)ccc2OC[C@@H](C)N(C(=O)NC(C)C)C[C@@H]1C	3.87%

Source: PubChem BioAssay AID651610 (Broad Institute, 2012)
